Assay results taken from PubChem BioAssay (NCI).
This is part of a sample that, as a whole, favours compounds with a hit. Of some 83,000 tested, about 20% had one in any assay.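 Testing used 96-well plates and a 48-hour single-concentration exposure. Example: -40 means 40% of the starting cells died.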 Unmarked numbers belong to inactive results. Activity calls are given as the source filed them.

These compounds were tested on HS 578T breast (assay: NCI-60 one-dose screen, 48 h (100 = growth as untreated, 0 = no growth, -100 = all killed)). Details: 10 µM unless noted.
Protocol: Growth inhibition of the HS 578T human tumor cell line is measured as a screen for anti-cancer activity. Cells are grown in 96 well plates and exposed to the test compound for 48 hours. Compounds are tested at a single concentration, which is 10^-5 M for most compounds. The reported endpoint is percent growth (GI% or GIPRCNT), where numbers from 0 - 100% represent growth inhibition, and numbers from -100% - 0 represent cell death. For example, a value of 40 represents 60% growth inhibition. A value of 0 means no net growth occurred over the course of the experiment. A value of -40 indicates 40% of cells at the beginning of the experiment died by the end of the experiment. A value of -100 means all cells are dead at the end of the experiment.
NCI-60 Human Tumor Cell Lines Screen was performed using the standard one-dose NCI protocol, which is described in more detail at https://dtp.cancer.gov/discovery_development/nci-60/default.htm.
Compounds with GIPRCNT values below 10 were considered active. Activity score was based on GIPRCNT using the following formula: […]
Score is 0 for GIPRCNT values of 100 or above, 50 for GIPRCNT values of 0, and 100 for GIPRCNT values of -100.

Row | Compound | growth
1 | COc1ccc(C(=NN=C(N)N)c2ccc(OC)cc2)cc1 | 65%
2 | CCn1c(C)nc2cc(C(N)=O)ccc21 | 108%
3 | CC1SC(c2ccc(OCc3ccccc3)cc2)N(NC(=O)C(O)(c2ccccc2)c2ccccc2)C1=O (stereo not given) | 74.6%
4 | Cc1ccc(S(=O)(=O)n2cc(CNc3ccc(N4CCOCC4=O)cc3)c3ccccc32)cc1 | 89.6%
5 | CCOC(=O)c1c2ncccc2n2c(=O)n(-c3ccccc3C)nnc12 | 112%
6 | COc1ccc(/C=N/C2=C(C#N)C(c3ccc(OC)cc3)c3ccc4ccccc4c3O2)cc1 (stereo not given) | 84.2%
7 | Cc1ccc2nc(NC(=O)CSc3nc(-c4ccccc4)c(C#N)c(=O)n3Cc3ccccc3)sc2c1 | 78.2%
8 | Cc1cc(C(=O)c2ccccc2)c(C)c2c1[nH]c1ccc(Cl)cc12 | 33.2%
9 | COc1ccc(-c2c(N)n[nH]c2-c2ccc(Cl)cc2O)cc1OC | 89.2%
10 | NC(N)=Nc1nc2ccccc2n2c1nc1ccccc12 | 43.8%
11 | Cc1cc(=O)[nH]c(N=Nc2c(O)[nH]c3ccccc23)n1 | 122%
12 | COc1ccccc1NC(=O)N/C(N)=N/c1nc2ccccc2s1 | 27.9%
13 | O=c1[nH]c2ccccc2n1C1CCN(CCOc2ccccc2)CC1 | 54.6%
14 | COc1cc(/C=N/n2c(CN3CCOCC3)nc3ccccc3c2=O)cc(OC)c1OC | 105%
15 | C[C@@]1(CCC#N)[C@H]2CC[C@@H]3[C@H]4[C@H](C(=O)/C=C/c5cccnc5)CC[C@]4(C#N)CC[C@@]3(C)[C@]2(C)CC[C@H]1C(=O)/C=C/c1cccnc1 | 78.4%
16 | COc1cc(/C=C2\C(=O)ON=C2C)cc(OC)c1OC | 92%
17 | COc1ccc(NC(=O)CSc2nnc(-c3cc(-c4ccc(S(N)(=O)=O)cc4)nc4ccccc34)n2-c2ccccc2)cc1 | 75.6%
18 | N#CCN1C(=O)C2C3=C(CCCC3)SC2N=C1CN1CCCC1 (stereo not given) | 108%
19 | O=C(c1ccccc1)N1N=C(c2ccccc2)CC1c1nnc2n(Cc3ccccc3)c(=O)c3c4c(sc3n12)CCCC4 (stereo not given) | 109%
20 | c1cc2ccc3cc2cc1CNCCOCCNCc1ccc2ccc(cc2c1)CNCCOCCNC3 | -17.6% (active)

Row | Compound | growth
21 | Cn1ccc2c(c1=O)C(=O)c1nccc3c1c-2nc1ccccc13 | 96.8%
22 | CC(=O)N1N=C(c2ccc(Nc3nc(Nc4ccc(F)cc4)nc(Nc4ccc(F)cc4)n3)cc2)CC1c1cccc([N+](=O)[O-])c1 (stereo not given) | 96.5%
23 | O=C(COc1ccc(/C=C2\Oc3ccccc3C2=O)cc1)Nc1nc2ccccc2s1 | 88.5%
24 | NC(=O)c1ccc[n+]([C@@H]2O[C@H](COP(=O)([O-])OP(=O)(O)OC[C@H]3O[C@@H](n4cnc5c(N)ncnc54)[C@H](O)[C@@H]3O)[C@@H](O)[C@H]2O)c1 | 107%
25 | Cc1nn(-c2ccccc2)c(Oc2ccc(Cl)cc2)c1/C=N\N=c1/sc2ccccc2n1C | 78.8%
26 | CSc1n(Cc2ccc3ccccc3c2)c(C)c[n+]1Cc1ccc2ccccc2c1 | -23.3% (active)
27 | CC(C)C(=O)Nc1n[nH]c2cc(-c3cccc(NS(=O)(=O)C4CC4)c3)ccc12 | 77.7%
28 | O=C(N=c1oc2ccccc2cc1-c1cc2ccccc2[nH]1)c1ccc(Cl)cc1 | 63.3%
29 | Cc1ccc(-n2nc3c(c(C#N)c2=O)CC(c2ccccc2Cl)C([N+](=O)[O-])=C3O)cc1 (stereo not given) | 94.7%
30 | CCN(CCNc1ccc(C)c2sc3ccccc3c(=O)c12)CC(C)(C)O | 59.5%
31 | COc1cc(-c2n/c(=C\c3c(O)[nH]c4ccc(Cl)cc34)cc3c2=Nc2ccccc2-3)cc(OC)c1OC | 20.9%
32 | Cc1c(Cl)cc(-n2c(=O)c3ccccc3c3ccccc3c2=O)cc1Cl | 99.3%
33 | COc1cc2c(cc1-c1c(C)noc1C)ncc1nc(C3CCCCC3)n(C3CCC(OC(F)F)CC3)c12 (stereo not given) | 52.2%
34 | CCCCc1ccc(Nc2ccc(Nc3ccc(CCCC)cc3S(=O)(=O)O)c3c2C(=O)c2ccccc2C3=O)c(S(=O)(=O)O)c1 | 102%
35 | O=C(Nc1ccccc1)Nc1cccc(Oc2nnc(Cl)c3ccccc23)c1 | 1.19% (active)
36 | COc1nc2c(c(=O)n1C)CN(c1ccccc1)C(=O)CN2C | 59.9% [100 µM]
37 | O=C1/C(=C/c2ccccc2)CCc2nc3ccccc3c(/C=C/c3ccc(Cl)cc3)c21 | 104%
38 | CC(=O)O[C@]1(C(C)=O)CCC2C3C[C@H](C)C4=CC(=O)CC[C@]4(C)C3CC[C@@]21C (stereo not given in full) | 130%
39 | CC(C)CCC[C@@H](C)[C@H]1CC[C@H]2[C@@H](Nc3ccc(O)cc3)CCC[C@]12C | 104%
40 | CC/C=C\C/C=C\C[C@H](O)C/C=C1/C(=O)C=C[C@@H]1C/C=C\CCCC(=O)O | 42.6%
